Test results: PubChem BioAssay (Tox21)
Records with an inconclusive call do not appear. Active and inactive are the calls of the source. Unless noted, calls follow the shape of the dose curve; as a rule, active = well fitted curve in the direction sought with a large enough effect in the repeat runs; inconclusive = weak or mixed curves; inactive = no such curve, though single readings can be large; an effect the other way counts as inactive or inconclusive.

Columns and labels:
[1] = qHTS RealTime-Glo MT Cell Viability Assay in HEK293 cells - 0 hour (AID 1224880); also: top concentration of the series differs between compounds; nearly all actives have a fitted effect of over 45% in size
Method in brief: (§1)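 Real-time viability in HEK293: signal arises when living cells convert a prosubstrate for NanoLuc in the medium, so luminescence tracks viable cell number. Compound (23 nL, DMSO) added 5 h post-seeding; kinetic reads at 0–40 h, 37 C.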

[2] = A CellTox Green Cytotoxicity Assay to monitor cytotoxicity in HEK293 cells - 32 hour (AID 1224881); also: nearly all actives have a fitted effect of over 40% in size
Method in brief: (§2)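 Cells (HEK293, 600/well) and dye reagent are dispensed together. After 5 h at 37 C, 23 nL compound is pinned in. Plates stay at 37 C for 40 h with fluorescence read at 0h, 8h, 16h, 24h, 32h and 40h.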

[3] = A CellTox Green Cytotoxicity Assay to monitor cytotoxicity in HepG2 cells - 0 hour (AID 1224882); also: nearly all actives have a fitted effect of over 35% in size
Method in brief: (§3)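 Cells and non-lytic dye reagent are dispensed together (600 HepG2 cells/well) and incubated 5 h before DMSO compound transfer. Kinetic fluorescence is then recorded in the same wells during 40 h at 37 C.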

[4] = A CellTox Green Cytotoxicity Assay to monitor cytotoxicity in HepG2 cells - 32 hour (AID 1224883); also: nearly all actives have a fitted effect of over 50% in size
Method in brief: as §3

[5] = A CellTox Green Cytotoxicity Assay to monitor cytotoxicity in HEK293 cells - 8 hour (AID 1224884); also: nearly all actives have a fitted effect of over 35% in size
Method in brief: as §2

[6] = qHTS RealTime-Glo MT Cell Viability Assay in HepG2 cells - 16 hour (AID 1224885); also: nearly all actives have a fitted effect of over 50% in size
Method in brief: (§4)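 HepG2 suspension premixed with RealTime-Glo reagents is plated at 600 cells per well and left 5 h at 37 C/5% CO2. Compounds in DMSO then go in, and bioluminescence reflecting viable cell number is recorded over 40 h.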

[7] = qHTS RealTime-Glo MT Cell Viability Assay in HEK293 cells - 24 hour (AID 1224886); also: top concentration of the series differs between compounds; nearly all actives have a fitted effect of over 50% in size
Method in brief: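 Reads taken at 0, 8, 16, 24, 32 and 40 h from the same wells. HEK293 cells (600/well) carried RealTime-Glo reagents from seeding, with compound added after a 5 h settle at 37 C.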

[8] = qHTS RealTime-Glo MT Cell Viability Assay in HEK293 cells - 8 hour (AID 1224887); also: top concentration of the series differs between compounds; nearly all actives have a fitted effect of over 50% in size
Method in brief: as §1

[9] = A CellTox Green Cytotoxicity Assay to monitor cytotoxicity in HEK293 cells - 16 hour (AID 1224888); also: nearly all actives have a fitted effect of over 35% in size
Method in brief: as §2

[10] = qHTS RealTime-Glo MT Cell Viability Assay in HepG2 cells - 0 hour (AID 1224889); also: nearly all actives have a fitted effect of over 50% in size
Method in brief: as §4

[11] = A CellTox Green Cytotoxicity Assay to monitor cytotoxicity in HepG2 cells - 8 hour (AID 1224890); also: nearly all actives have a fitted effect of over 45% in size
Method in brief: as §3

[12] = qHTS assay to identify small molecule antagonists of the estrogen receptor alpha (ER-alpha) signaling pathway using the BG1 cell line in the presence of 0.1 nM 17-beta-estradiol - cell viability counter screen (AID 1259241); also: nearly all actives have a fitted effect of over 40% in size
Method in brief: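 Cytotoxicity counter-screen: live-cell protease activity measured by fluorescence (30 min reagent step) in the same wells. Cells were VM7Luc4E2 with endogenous ER-alpha and ERE-driven luciferase, treated 22 hr at 37C alongside 0.1 nM 17beta-estradiol final.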

[13] = qHTS assay to identify small molecule antagonists of the androgen receptor (AR) signaling pathway using the MDA cell line in the presence of 0.5 nM R1881 - cell viability counter screen (AID 1259242); also: nearly all actives have a fitted effect of over 45% in size
Method in brief: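 Steps: plate MDA-kb2 cells, rest 5 hr at 37C without CO2; pin in compounds in DMSO; add R1881 to 0.5 nM final; incubate 16 hr; add CellTiter-Fluor, 30 min; read fluorescence.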

[14] = qHTS assay to identify small molecule phospholipidosis (PLD) inducers (AID 1259344; active = well fitted curve in the direction sought with a large enough effect; an effect the other way counts as inactive or inconclusive)
Method in brief: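 Cells (HepG2, 900 per well) attach for 4 h, receive LipidTOX Red and compound together, incubate 24 h at 37 C, are fixed 30 min with paraformaldehyde/Hoechst, then imaged at one site per well.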

[15] = qHTS assay to identify small molecule HDAC inhibitors (AID 1259364);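 also: wild-type HCT-116 cells with endogenous class I/II HDAC activity; top concentration of the series differs between compounds; nearly all actives have a fitted effect of over 45% in size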
Method in brief: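 Cells (HCT-116, wild type) are seeded at 1,500 per well, incubated overnight, treated with compound in DMSO for 2 hr, then developed with HDAC-Glo I/II reagent for 30 min at room temperature.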

[16] = qHTS assay to identify small molecule HDAC inhibitors - cell viability counter screen (AID 1259365)
Method in brief: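 CellTiter-Glo luminescence (30 min, room temperature) reported viability after a 2 h compound exposure at 37 C. Cells: wild-type HCT-116, 1,500 per well, seeded the night before.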

[17] = qHTS assay to identify small molecule antagonists of the sonic hedgehog signaling (Shh) pathway - cell viability counter screen (AID 1259367); also: nearly all actives have a fitted effect of over 55% in size
Method in brief: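 Cytotoxicity was assessed in parallel with Shh reporter activity by measuring live-cell protease fluorescence (CellTiter-Fluor) in NIH/3T3 cells stably carrying Gli1-Luc, treated with compound under conditioned medium stimulation for 23 hr plus 1 hr reagent incubation.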

[18] = molecular target: Androgen receptor (Homo sapiens) (UniProt P10275); assay: qHTS assay to identify small molecule antagonists of the androgen receptor (AR) signaling pathway using the MDA cell line in the presence of 0.5 nM R1881 (AID 1259243); also: nearly all actives have a fitted effect of over 50% in size
Chain of Androgen receptor (Homo sapiens) (P10275 whole entry, looked up): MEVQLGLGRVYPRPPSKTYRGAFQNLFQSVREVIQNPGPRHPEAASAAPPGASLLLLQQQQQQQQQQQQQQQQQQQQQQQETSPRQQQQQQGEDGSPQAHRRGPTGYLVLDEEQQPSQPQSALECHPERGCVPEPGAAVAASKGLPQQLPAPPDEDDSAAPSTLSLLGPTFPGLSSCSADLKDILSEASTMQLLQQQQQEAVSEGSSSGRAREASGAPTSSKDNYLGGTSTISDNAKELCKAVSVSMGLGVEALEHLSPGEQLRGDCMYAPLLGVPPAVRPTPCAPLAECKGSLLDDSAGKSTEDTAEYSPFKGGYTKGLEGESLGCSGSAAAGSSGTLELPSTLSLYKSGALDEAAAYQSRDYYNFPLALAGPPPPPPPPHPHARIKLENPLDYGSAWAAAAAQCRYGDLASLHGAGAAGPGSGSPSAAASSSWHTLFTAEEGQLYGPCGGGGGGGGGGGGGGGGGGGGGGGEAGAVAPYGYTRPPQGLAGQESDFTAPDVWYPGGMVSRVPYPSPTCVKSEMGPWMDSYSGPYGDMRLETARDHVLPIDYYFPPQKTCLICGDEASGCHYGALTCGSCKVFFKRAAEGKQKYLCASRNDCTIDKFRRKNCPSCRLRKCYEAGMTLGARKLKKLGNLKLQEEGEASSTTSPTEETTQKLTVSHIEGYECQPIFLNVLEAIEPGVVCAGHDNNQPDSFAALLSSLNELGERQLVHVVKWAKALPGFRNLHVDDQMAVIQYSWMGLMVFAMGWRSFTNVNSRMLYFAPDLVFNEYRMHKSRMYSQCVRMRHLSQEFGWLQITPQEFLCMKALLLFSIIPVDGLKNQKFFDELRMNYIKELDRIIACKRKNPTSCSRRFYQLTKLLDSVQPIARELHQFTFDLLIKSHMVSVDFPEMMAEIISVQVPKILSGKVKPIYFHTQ
Method in brief: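 Stably transfected MDA-kb2 cells express luciferase from an MMTV promoter bearing both AR and GR response elements. Compounds plus 0.5 nM R1881 (final) were incubated 16 hr at 37C without CO2, then luminescence measured.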

[19] = molecular target: Estrogen receptor (Homo sapiens) (UniProt P03372); assay: qHTS assay to identify small molecule antagonists of the estrogen receptor alpha (ER-alpha) signaling pathway using the BG1 cell line in the presence of 0.1 nM 17-beta-estradiol (AID 1259244); also: nearly all actives have a fitted effect of over 50% in size
Chain of Estrogen receptor (Homo sapiens) (P03372 whole entry, looked up): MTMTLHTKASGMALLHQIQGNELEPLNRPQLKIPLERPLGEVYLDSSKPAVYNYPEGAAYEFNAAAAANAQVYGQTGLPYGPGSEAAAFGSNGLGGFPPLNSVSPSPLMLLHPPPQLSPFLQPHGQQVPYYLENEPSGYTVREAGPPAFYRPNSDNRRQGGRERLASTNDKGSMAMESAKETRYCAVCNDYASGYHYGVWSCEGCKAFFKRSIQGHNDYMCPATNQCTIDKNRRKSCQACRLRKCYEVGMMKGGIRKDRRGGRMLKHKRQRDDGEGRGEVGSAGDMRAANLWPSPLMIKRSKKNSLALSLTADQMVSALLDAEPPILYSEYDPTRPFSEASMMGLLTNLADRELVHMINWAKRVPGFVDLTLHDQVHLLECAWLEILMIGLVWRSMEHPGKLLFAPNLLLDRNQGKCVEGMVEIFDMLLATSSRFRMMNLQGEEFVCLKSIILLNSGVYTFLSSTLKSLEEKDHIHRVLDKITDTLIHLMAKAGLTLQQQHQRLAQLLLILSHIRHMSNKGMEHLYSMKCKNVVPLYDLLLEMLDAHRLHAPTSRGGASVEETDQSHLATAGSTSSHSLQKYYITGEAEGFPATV
Method in brief: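 Antagonist mode: compounds in DMSO are pinned onto VM7Luc4E2 reporter cells, 0.1 nM final 17beta-estradiol is added, and after 22 h at 37C luciferase luminescence is measured with ONE-Glo.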

[20] = qHTS assay to identify small molecule agonists of the sonic hedgehog signaling (Shh) pathway - cell viability counter screen (AID 1259366); also: nearly all actives have a fitted effect of over 50% in size
Method in brief: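 Cytotoxicity counter screen: CellTiter-Fluor reagent added after 23 h compound exposure, then 1 h at 37C and fluorescence read. Cells were 3T3 Gli1-Luc, seeded 2,000 per well and dosed 4 h post-plating.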
% is scaled to controls: 0 for no effect and ±100 for the full control effect.

C[C@H]1O[C@@H](n2cc(F)c(=O)[nH]c2=O)[C@H](O)[C@@H]1O
inactive: outcome [1] | Potency [2] | Potency [3] | Potency [4] | Potency [5] | outcome [6] | Potency [7] | Potency [8] | Potency [9] | Potency [10] | Potency [11] | outcome [12] | outcome [13] | Potency [14] | Potency [15] | outcome [16] | outcome [17]

NC(N)=NS(=O)(=O)c1ccc(N)cc1
inactive: outcome [1] | Potency [2] | Potency [3] | Potency [4] | Potency [5] | Potency [7] | Potency [8] | Potency [9] | Potency [10] | Potency [11] | outcome [12] | outcome [13] | Potency [18] | outcome [19] | Potency [14] | Potency [15] | outcome [16] | Potency [20] | outcome [17]

Cc1cc(C)c(NC(=O)CN(CC(=O)O)CC(=O)O)c(C)c1Br
inactive: outcome [1] | Potency [2] | Potency [3] | Potency [4] | Potency [5] | outcome [6] | Potency [8] | Potency [9] | Potency [10] | Potency [11] | outcome [12] | outcome [13] | Potency [14] | Potency [15] | outcome [16] | Potency [20] | outcome [17]

CC(C)(O)C(=O)c1ccc(OCCO)cc1
inactive: outcome [1] | Potency [2] | Potency [3] | Potency [4] | Potency [5] | outcome [6] | Potency [8] | Potency [9] | Potency [10] | Potency [11] | outcome [12] | outcome [13] | outcome [19] | Potency [15] | outcome [16] | Potency [20] | outcome [17]

CCCOc1ccccc1-c1nc2n[nH]nc2c(=O)[nH]1
inactive: outcome [1] | Potency [2] | Potency [3] | Potency [4] | Potency [5] | outcome [6] | Potency [8] | Potency [9] | Potency [10] | Potency [11] | outcome [12] | outcome [13] | outcome [19] | Potency [14] | Potency [15] | outcome [16] | Potency [20] | outcome [17]

OC/C=C/c1ccccc1
inactive: outcome [1] | Potency [2] | Potency [3] | Potency [4] | Potency [5] | outcome [6] | Potency [8] | Potency [9] | Potency [10] | Potency [11] | outcome [12] | outcome [13] | Potency [14] | Potency [15] | Potency [20] | outcome [17]

Cc1cc(C)cc(OCC2CNC(=O)O2)c1 (stereo unspecified)
inactive: outcome [1] | Potency [2] | Potency [3] | Potency [4] | Potency [5] | Potency [7] | Potency [8] | Potency [9] | Potency [10] | Potency [11] | outcome [12] | outcome [13] | outcome [19] | Potency [14] | Potency [15] | outcome [16] | outcome [17]

FC(F)(F)C(F)(F)C(F)(F)C(F)(F)C(F)(F)C(F)(F)C(F)(F)C(F)(F)C(F)(F)C(F)(F)F
inactive: activity change, negative = cytotoxicity [1] -21.9% [at 6.97 µM] | cytotoxicity increase [2] -14.9% [at 6.97 µM] | cytotoxicity [3] 4.39% [at 6.97 µM] | cytotoxicity increase [4] 1.61% [at 6.97 µM] | cytotoxicity increase [5] 4.13% [at 6.97 µM] | activity change, negative = cytotoxicity [7] -12.9% [at 6.97 µM] | activity change, negative = cytotoxicity [8] -20.1% [at 6.97 µM] | activity change [9] -9% [at 6.97 µM, stronger effect = higher value] | activity change, negative = cytotoxicity [10] 12.4% [at 6.97 µM] | cytotoxicity increase [11] -4.05% [at 6.97 µM] | activity change, negative = cytotoxicity [12] -0.635% [at 8.39 µM] | viability change, negative = cytotoxic [13] -3% [at 8.39 µM] | activity change, negative = inhibition [15] -3.49% [at 8.39 µM] | activity change, negative = cytotoxicity [16] 4.94% [at 8.39 µM] | viability change, negative = cytotoxic [20] 2.95% [at 8.39 µM] | viability change, negative = cytotoxic [17] 4.53% [at 8.39 µM]

CCCCc1ccc(N)cc1
inactive: outcome [1] | Potency [2] | Potency [3] | Potency [4] | Potency [5] | outcome [6] | Potency [8] | Potency [9] | Potency [10] | Potency [11] | outcome [12] | outcome [13] | outcome [19] | Potency [15] | outcome [16] | Potency [20] | outcome [17]

CC1=CCC2C(C1)C2(C)C (stereo unspecified)
inactive: outcome [1] | Potency [2] | Potency [3] | Potency [4] | Potency [5] | outcome [6] | Potency [8] | Potency [9] | Potency [10] | Potency [11] | outcome [12] | outcome [13] | Potency [18] | Potency [15] | outcome [16] | Potency [20] | outcome [17]

CC/C=C\C#N
inactive: outcome [1] | Potency [2] | Potency [3] | Potency [4] | Potency [5] | outcome [6] | Potency [7] | Potency [8] | Potency [9] | Potency [10] | Potency [11] | outcome [12] | outcome [13] | Potency [20] | outcome [17]

O=[N+]([O-])c1ccc(Oc2ccc([N+](=O)[O-])cc2)cc1
inactive: outcome [1] | Potency [2] | Potency [3] | Potency [4] | Potency [5] | outcome [6] | Potency [9] | Potency [10] | Potency [11] | outcome [12] | outcome [13] | outcome [19] | Potency [15] | Potency [20] | outcome [17]

C=C(C)C(=O)NCCC[N+](C)(C)C
inactive: outcome [1] | Potency [2] | Potency [3] | Potency [4] | Potency [5] | outcome [6] | Potency [8] | Potency [9] | Potency [10] | Potency [11] | outcome [12] | outcome [13] | Potency [15] | outcome [16] | Potency [20] | outcome [17]

NC1CCN(c2cccc(Cl)n2)CC1
inactive: outcome [1] | Potency [2] | Potency [3] | Potency [4] | Potency [5] | Potency [7] | Potency [8] | Potency [9] | Potency [10] | Potency [11] | outcome [12] | outcome [13] | Potency [18] | Potency [14] | Potency [15] | outcome [16] | Potency [20] | outcome [17]

CC(C)CCCC(C)CCCC(C)CCCCC(C)CCCC(C)CCCC(C)C (stereo unspecified)
inactive: outcome [1] | Potency [2] | Potency [3] | Potency [4] | Potency [5] | outcome [6] | Potency [8] | Potency [9] | Potency [10] | Potency [11] | outcome [12] | outcome [13] | Potency [14] | Potency [15] | Potency [20] | outcome [17]
